{"source": "PubChem BioAssay (NCI)", "note": "Compounds without any hit were thinned out: in the full panel of roughly 83,000, 20% have a hit.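 For each line, cells grew in 96-well plates with the test compound present at a single concentration for 48 hours.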 Activity calls are given as the source filed them."}
{"tested_on": "HOP-92 NSCLC", "test": "NCI-60 one-dose screen, 48 h (100 = growth as untreated, 0 = no growth, -100 = all killed)", "conditions": "10 µM unless noted", "description": "Growth inhibition of the HOP-92 human Non-Small Cell Lung tumor cell line is measured as a screen for anti-cancer activity. Cells are grown in 96 well plates and exposed to the test compound for 48 hours. Compounds are tested at a single concentration, which is 10^-5 M for most compounds. The reported endpoint is percent growth (GI% or GIPRCNT), where numbers from 0 - 100% represent growth inhibition, and numbers from -100% - 0 represent cell death. For example, a value of 40 represents 60% growth inhibition. A value of 0 means no net growth occurred over the course of the experiment. A value of -40 indicates 40% of cells at the beginning of the experiment died by the end of the experiment. A value of -100 means all cells are dead at the end of the experiment.\nNCI-60 Human Tumor Cell Lines Screen was performed using the standard one-dose NCI protocol, which is described in more detail at https://dtp.cancer.gov/discovery_development/nci-60/default.htm.\nCompounds with GIPRCNT values below 10 were considered active. Activity score was based on GIPRCNT using the following formula: […]\nScore is 0 for GIPRCNT values of 100 or above, 50 for GIPRCNT values of 0, and 100 for GIPRCNT values of -100."}
{"smiles": "COC(=O)CCCNC(=O)C(=O)c1c(O)c(O)c(C(C)C)c2cc(C)c(-c3c(C)cc4c(C(C)C)c(O)c(O)c(C(=O)C(=O)NCCCC(=O)OC)c4c3O)c(O)c12", "growth": "-0.407% (active)"}
{"smiles": "CNC(=O)c1cc(Oc2ccc3nc(Nc4cc(Cl)cc(Cl)c4)ccc3c2)ccn1", "growth": "67.6% (inactive)"}
{"smiles": "COc1ccc(/C(C)=C(\\c2ccc(Cl)cc2)c2ccc(OCCCN(C)C)cc2)cc1F", "growth": "92% (inactive)"}
{"smiles": "CCOC(=O)C1=C(C)NC(SCc2nnc(-c3ccc(Cl)cc3)o2)=NC1c1ccc(Cl)cc1Cl", "note": "(stereo not given)", "growth": "26.4% (inactive)"}
{"smiles": "C[C@@H]1C(=O)N(C[C@@H](Cc2ccccc2)NC(=O)OCc2ccccc2)[C@]1(Cc1ccccc1)C(=O)OCc1ccccc1", "growth": "30.1% (inactive)"}
{"smiles": "COc1cc2c(cc1OC)-c1ccc3cc4c(cc3c1N(CCN1CCCC1)C2)OCO4", "growth": "22.8% (inactive)"}
{"smiles": "O=C1CSC(c2ccc(O)cc2)N1c1nnc(Cn2cnnc2)o1", "note": "(stereo not given)", "growth": "71.9% (inactive)"}
{"smiles": "COc1cc(C(=O)/C=C/c2c(-c3ccc(F)cc3)nc3ncccn23)cc(OC)c1OC", "growth": "23.6% (inactive)"}
{"smiles": "N=C(N)c1ccc(-c2ccc(-c3ccc(Cl)c(Cl)c3)o2)nc1", "growth": "84.6% (inactive)"}
{"smiles": "O=C1CC(c2ccc3c(c2)OCO3)Nc2cc3c(cc21)OCO3", "note": "(stereo not given)", "growth": "29.2% (inactive)"}
{"smiles": "O=S(=O)(NCCNc1cc(-c2c(-c3cccc(O)c3)nc3sccn23)ccn1)c1ccc(Br)cc1", "growth": "74.9% (inactive)"}
{"smiles": "Nc1ccc(S(=O)(=O)Nc2ccsc2-c2nc(-c3ccccc3)no2)cc1", "growth": "62.2% (inactive)"}
{"smiles": "Cc1c(C(=O)O)nnn1-c1nccs1", "growth": "82.4% (inactive)"}
{"smiles": "CCc1c(C(=O)N[C@@H]2c3cc(Cl)ccc3CC[C@@H]2O)[nH]c(C)c1C(C)=O", "growth": "84.1% (inactive)"}
{"smiles": "COc1cc(NC(=O)c2cc(O)c(CC=C(C)C)c(O)c2)cc2c1O[C@]1(C)CC[C@@H](O)C(C)(C)[C@H]1C2", "growth": "-0.592% (active)"}
{"smiles": "CCN(CCO)CC(=O)c1cc(Cl)cc(Cl)c1Cl", "growth": "89.4% (inactive)"}
{"smiles": "CSc1ncc(C)c(Nc2ccc(Cl)cc2)n1", "growth": "73.6% (inactive)"}
{"smiles": "Clc1ccc(-c2nc(NCCc3ccccc3)nc3c(NCCc4ccccc4)cnn23)cc1", "growth": "97.7% (inactive)"}
{"smiles": "COc1cc2c(cc1OC)-c1ccc3cc4c(cc3c1N(CCCn1ccnc1)C2)OCO4", "growth": "26.8% (inactive)"}
{"smiles": "CCCCNCC(=O)Nc1ccc(C(=O)OCC)cc1", "growth": "79.6% (inactive)"}
{"smiles": "CCCNCC(=O)Nc1ccc(C(=O)OC(C)(C)CC)cc1", "growth": "74.4% (inactive)"}
{"smiles": "CN(C)c1ccc(C#Cc2c(F)cccc2Cl)cc1", "growth": "79.5% (inactive)"}
{"smiles": "COc1ccc(/C(C)=C(\\c2ccc(Cl)cc2)c2ccc(OCCN3CCCCCC3)cc2)cc1F", "growth": "73.3% (inactive)"}
{"smiles": "Cc1ccc2c(n1)C(=O)C(Oc1ccc(F)cc1)=CC2=O", "growth": "123% (inactive)"}
{"smiles": "Fc1ccc(Nc2nc3nonc3nc2Nc2ccc(F)cc2)cc1", "growth": "-30.5% (active)"}
{"smiles": "C=C1C(=O)O[C@H]2[C@H]1CC/C(COC(=O)/C=C\\C(=O)NCc1ccc(Cn3c(=O)sn(-c4ccc(Cl)cc4)c3=O)cc1)=C\\CC[C@@]1(C)O[C@@H]21", "growth": "-66.7% (active)"}
{"smiles": "N#Cc1cnn2c(-c3ccc(Cl)cc3)nc(NCCc3ccccc3)nc12", "growth": "92.6% (inactive)"}
{"smiles": "CCOC(=O)c1nnn(C(Cc2ccccc2Cl)C(=O)OCC)c1C", "note": "(stereo not given)", "growth": "93.5% (inactive)"}
{"smiles": "C=C1C(=O)O[C@H]2[C@H]1CC/C(Cn1cc(CNCCc3c[nH]c4ccc(Cl)cc34)nn1)=C\\CC[C@@]1(C)O[C@@H]21", "growth": "-7.88% (active)"}
{"smiles": "O=C(NCc1cccnc1)c1cc(-c2csc3c(=O)cc(N4CCOCC4)oc23)cc2c1OCCO2", "growth": "19.3% (inactive)"}
{"smiles": "CC(C)N(CCOC(=O)Nc1ccccc1Cl)C(C)C", "growth": "84.4% (inactive)"}
{"smiles": "Clc1ccc(/C=N\\N=c2\\scc(-c3ccc(Cl)cc3)n2/N=C/c2ccc(Cl)cc2)cc1", "growth": "106% (inactive)"}
{"smiles": "O=C(c1ccccc1)c1ccc(N2C(=O)C3C4c5ccccc5C(/C=C/C(=O)c5ccccn5)(c5ccccc54)C3C2=O)cc1", "note": "(stereo not given)", "growth": "55.6% (inactive)"}
{"smiles": "N=c1ccn2c(n1)OC1C(O)C(CO)OC12", "note": "(stereo not given)", "growth": "49.2% (inactive)"}
{"smiles": "C=C1C(=O)O[C@H]2[C@H]1CC/C(COC(=O)/C=C\\C(=O)NCc1ccc(Cn3c(=O)sn(CCCC)c3=O)cc1)=C\\CC[C@@]1(C)O[C@@H]21", "growth": "-67.7% (active)"}
{"smiles": "COc1ccc(OC)c(Nc2nc3nonc3nc2Nc2cccc(Br)c2)c1", "growth": "-25.5% (active)"}
{"smiles": "C=C(C)[C@@H]1CC[C@]2(CN)CC[C@]3(C)[C@H](CC[C@@H]4[C@@]5(C)CCC(N)[C@@](C)(CO)[C@@H]5CC[C@]43C)[C@@H]12", "note": "(stereo not given in full)", "growth": "51.7% (inactive)"}
{"smiles": "NC(N)=N/N=C(/c1ccccc1)c1ccc(N)cc1", "growth": "92.8% (inactive)"}
{"smiles": "COc1ccc(C(=O)/C=C/c2cc3c(c(OC)c2)OCC(=O)N3)cc1", "growth": "39.5% (inactive)"}
{"smiles": "OCCCCc1nccc2c1[nH]c1ccccc12", "growth": "104% (inactive)"}
